High-throughput results deposited in PubChem by Broad Institute.
Compounds with a hit are over-represented: about 1.4% of the library has one in this group of screens.
PGC1a acetyl inh = lowers PGC1a acetylation signal in U2OS cells; AlphaScreen anti-acetyl-lysine; with virally co-expressed GCN5 acetyltransferase; inhibition, % at 15.6 µM; 350,000 tested, 0.17% active; AID 651687;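 active = every replicate shows inhibition of at least 40%; inconclusive = mean inhibition at least 40% but some replicate below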
ERAP1 inh = blocks human ERAP1 aminopeptidase activity. Q9NZ08. recombinant ERAP1, Leu-AMC fluorescence, 60 min. inhibition, % at 10.7 µM. 340,000 tested, 0.15% active;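 active = mean replicate inhibition of at least 30%, or all replicates individually reaching that 30% level; inactive = mean below 30% and not every replicate reaching it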
RAD52 anneal inh = blocks human RAD52 DNA annealing; P43351; 360,000 tested, 0.46% active; inhibition, % at 18.7 µM; recombinant RAD52 DNA annealing, FRET fluorescence;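 active = every replicate showing at least 50% inhibition; inconclusive = mean inhibition at least 50% but not in every replicate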
AF4-AF9 inh = blocks AF4 peptide binding to human AF9; P42568; AlphaScreen, biotin-AF4 peptide binding to FLAG-AF9; inhibition, % at 10 µM; 350,000 tested, 0.47% active;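 active = every replicate reaching a set inhibition limit, whatever the replicate mean, cut at about 25% in these data; inconclusive = mean inhibition reaches that limit but some replicates miss it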
RAD54 inh = blocks human RAD54 Holliday junction branch migration; Q92698; FAM/BHQ fluorescence; inhibition, % at 10.4 µM; 360,000 tested, 0.14% active; AID 602329;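 active = mean normalized replicate activity at least 40 and at least half of replicates scoring 40 or more; inconclusive = only one of the two criteria met; inactive = mean below 40 and under half of replicates reaching 40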;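 note: inhibitors cause a drop in the FAM fluorescence signal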
Target sequence (Q92698 whole entry, looked up): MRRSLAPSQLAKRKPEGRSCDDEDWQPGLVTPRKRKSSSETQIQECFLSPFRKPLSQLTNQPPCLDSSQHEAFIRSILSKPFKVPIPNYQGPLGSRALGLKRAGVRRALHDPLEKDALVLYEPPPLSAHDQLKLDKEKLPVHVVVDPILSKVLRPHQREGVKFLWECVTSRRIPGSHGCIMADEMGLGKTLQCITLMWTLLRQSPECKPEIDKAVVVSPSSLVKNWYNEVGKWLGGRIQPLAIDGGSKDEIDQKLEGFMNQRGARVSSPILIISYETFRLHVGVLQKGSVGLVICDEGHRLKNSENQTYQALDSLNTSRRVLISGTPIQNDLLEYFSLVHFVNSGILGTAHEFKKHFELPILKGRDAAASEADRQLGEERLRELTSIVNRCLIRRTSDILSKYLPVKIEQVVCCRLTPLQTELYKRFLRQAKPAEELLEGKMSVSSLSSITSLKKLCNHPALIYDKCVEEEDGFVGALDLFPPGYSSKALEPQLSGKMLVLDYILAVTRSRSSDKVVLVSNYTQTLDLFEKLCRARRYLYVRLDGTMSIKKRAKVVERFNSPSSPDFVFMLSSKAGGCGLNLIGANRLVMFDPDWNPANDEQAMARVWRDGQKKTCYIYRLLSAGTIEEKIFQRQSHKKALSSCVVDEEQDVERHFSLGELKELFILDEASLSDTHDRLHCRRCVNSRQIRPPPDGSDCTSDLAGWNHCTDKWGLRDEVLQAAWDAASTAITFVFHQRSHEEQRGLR
GSIS activator = GLuc luminescence reporter in INS-1E cells, primary screen for activators of glucose-dependent secretion of insulin; INS-1E GLuc reporter insulin secretion, 2-3 h; activation, % at 16.6 µM; 370,000 tested, 0.61% active;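 active = lowest replicate activation of at least 40%, so every replicate reaches that level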
A number is an active result; i = inactive; ? = inconclusive; nt = no result shown.

SMILES | PGC1a acetyl inh | ERAP1 inh | RAD52 anneal inh | AF4-AF9 inh | RAD54 inh | GSIS activator
CN1c2ccc(-c3ccccc3F)cc2[C@H]2[C@H](CCN2C(=O)CN2CCOCC2)[C@@H]1CO | i | i | i | i | i | i
CCCN1[C@@H]2Cn3c(ccc(-c4ccc(F)cc4)c3=O)[C@H]1[C@@H](C(=O)NCCc1cn(C)cn1)[C@@H]2CO | i | nt | nt | nt | i | i
C[C@H]1CN([C@@H](C)CO)C(=O)c2cccc(NC(=O)c3nc4ccccc4s3)c2O[C@H]1CN(C)Cc1ccc(C(=O)Nc2ccccc2N)cc1 | i | nt | nt | i | nt | i
COc1ccccc1NC(=O)N[C@H]1C=C[C@H](CC(=O)NCc2ccc(Cl)c(Cl)c2)O[C@@H]1CO | i | i | i | i | i | i
CCCNC(=O)Nc1ccc2c(c1)C(=O)N(C)[C@@H]1CC[C@H](CC(=O)O)O[C@@H]1CO2 | i | nt | nt | nt | i | i
COc1ccc(CN(C)C[C@H]2OCCCC[C@H](C)Oc3ccc(NC(=O)Nc4ccc(C(F)(F)F)cc4)cc3C(=O)N([C@H](C)CO)C[C@@H]2C)cc1 | i | i | 52.9 | i | i | i
COc1ccc(-c2ccc3c(c2)O[C@@H](CN(C)C)[C@@H](C)CN([C@@H](C)CO)S3(=O)=O)cc1 | i | i | i | i | i | i
Cc1ccc(C2(C)NC(=O)N(CC(=O)Nc3ccc(-c4nc5ccc(C)cc5s4)cc3)C2=O)cc1 (stereo not drawn) | i | i | i | i | i | 43.8
O=[N+]([O-])c1ccc(O)c(/C=N/Nc2nc3ccccc3[nH]2)c1 | nt | i | i | 32 | nt | i
C[C@@H]1CN([C@@H](C)CO)C(=O)c2cc(-c3cccnc3)cnc2O[C@@H]1CN(C)C(=O)Nc1ccc2c(c1)OCO2 | i | i | i | i | i | i
CO[C@H]1CN(C)C(=O)c2cc(NC(=O)CC(F)(F)F)ccc2OC[C@H](C)NC[C@@H]1C | nt | i | i | i | nt | i
CCCOc1ccc(/C=N/NC(=O)C(=O)Nc2ccccn2)cc1 | nt | nt | nt | nt | i | 52.0
CCN1CCN(c2cc(C)c3cc(NC(=S)N4CCN(c5ccccc5)CC4)ccc3n2)CC1 | i | i | i | i | i | i
O=C(C[C@H]1C[C@H]2c3cc(NC(=O)C4CCC4)ccc3O[C@H]2[C@H](CO)O1)NCc1ccc(-c2ccccc2)cc1 | 64 | i | i | i | i | i
CO[C@@H]1CN(C)C(=O)c2ccc(NC(=O)C3CCC3)cc2OC[C@H](C)N(C(=O)CN(C)C)C[C@@H]1C | i | nt | nt | nt | i | i
CCCNC(=O)N1C[C@@H](C)[C@@H](OC)CN(C)C(=O)c2cc(NS(C)(=O)=O)ccc2OC[C@H]1C | i | i | i | i | i | i
CCCC#Cc1ccc([C@@H]2[C@H]3CN(C(=O)c4cccc(F)c4)CC(=O)N3[C@H]2CO)cc1 | nt | nt | nt | nt | nt | i
CN1[C@H](C(=O)NCC2CC2)[C@@H](CO)[C@@H]2Cn3c(ccc(-c4ccc(F)cc4)c3=O)[C@@H]21 | i | i | i | i | i | i
CC(C)n1c(O)c(N=NC(=O)C2COc3ccccc3O2)c2ccccc21 (stereo not drawn) | i | i | i | 38.5 | i | i
COc1ccc(CN(C)C[C@H]2OCCCC[C@@H](C)Oc3ccc(NC(=O)c4ccccc4)cc3C(=O)N([C@H](C)CO)C[C@H]2C)cc1 | i | i | i | i | i | i
CCOc1ccc(CCNC(=O)COC(=O)/C=C/c2ccco2)cc1OCC | nt | i | i | i | i | 44
CC(=O)N(C)C[C@H]1Oc2ccccc2CC(=O)N(C)C[C@H]1C | nt | nt | nt | nt | nt | i
COCCNC(=O)C[C@@H]1C[C@@H]2c3cc(NC(=O)c4cccnc4)ccc3O[C@@H]2[C@@H](CO)O1 | i | i | i | i | i | i
COc1ccc(/C=N/NC(=O)CCOc2ccccc2C)cc1OC | nt | i | i | i | nt | 53
CN(C)CC(=O)NC[C@H]1N[C@@H](CO)[C@H]1c1ccc(-c2cccc(C#N)c2)cc1 | i | i | 51 | i | i | i
SMILES | PGC1a acetyl inh | ERAP1 inh | RAD52 anneal inh | AF4-AF9 inh | RAD54 inh | GSIS activator
Nc1c(C(=O)OCC(=O)NCc2ccccc2)[nH]c(=O)[nH]c1=O | i | nt | i | 37.8 | i | i
O=C(NCC1CC1)[C@H]1N[C@H]2c3ccc(C4=CCCCC4)c(=O)n3C[C@H]2[C@@H]1CO | nt | i | i | i | i | i
COc1ccc(C(CCNCc2ccc(N(C)C)cc2)c2ccccc2)cc1 (stereo not drawn) | nt | i | i | 50 | i | i
Cn1c(=O)[nH]c(=O)c2c1nc(Br)n2Cc1ccc(Cl)cc1 | i | i | i | i | i | i
Cc1ccc(S(=O)(=O)C=CS(=O)(=O)c2ccc(C)cc2)cc1 | i | i | i | i | i | 87
CCCCCCNC(=O)O[C@@]12CN(S(=O)(=O)c3ccc(C)cc3)C[C@]1(O)Cn1c(=O)n(CCCCCC)c(=O)n1C2 | 69 | i | i | i | i | i
C[C@H](CO)N1C[C@H](C)[C@@H](CN(C)C(=O)c2cnccn2)Oc2ncc(-c3cccc(C#N)c3)cc2C1=O | i | nt | i | i | i | i
COc1cc(/C=N/NC(=S)NCc2ccccc2)ccc1OCC#N | nt | nt | nt | nt | nt | 117
CC(=O)OC1C2CCC1C([N+]1(C)CCCCC1)CC2 (stereo not drawn) | i | 35.2 | i | i | nt | i
COc1ccc(CN(C)C[C@H]2OCCCC[C@@H](C)Oc3ccc(NC(=O)Nc4ccc(C(F)(F)F)cc4)cc3C(=O)N([C@@H](C)CO)C[C@@H]2C)cc1 | i | i | 50.1 | i | i | i
CCSc1nnc(NC(=O)CSC2=NCCS2)s1 | 94 | i | i | i | nt | i
C[N+]1(CC(=O)OCCCc2ccccc2)CCCC1 | nt | 77 | i | i | nt | i
CSC1=NS(=O)(=O)c2c(C)nn(C)c2S1 | i | 87 | i | nt | i | i
CCN(CC)c1ccc2nc3ccc(N)cc3[n+](-c3ccccc3)c2c1 | i | i | i | 49.8 | 85.0 | i
CC(C)(C)c1ccc(C(=O)N2CCNCC2)cc1 | i | nt | nt | nt | i | nt
CCOc1ccc(CCNC(=O)COC(=O)c2cccs2)cc1OCC | i | i | i | i | i | i
C[C@H]1CN([C@@H](C)CO)C(=O)c2cc(Br)cnc2O[C@H]1CN(C)S(=O)(=O)c1ccc(F)cc1 | i | i | i | i | i | i
CNC[C@H]1Oc2c(NS(C)(=O)=O)cccc2C(=O)N(C)C[C@H]1C | nt | nt | nt | nt | nt | i
CC(C)CC#Cc1cnc2c(c1)C(=O)N([C@@H](C)CO)C[C@@H](C)[C@@H](CN(C)Cc1ccc3c(c1)OCO3)O2 | i | i | i | i | i | i
COc1ccc(-c2ccc(SCC(=O)N3CCCC3)nn2)cc1OC | i | nt | nt | nt | i | 81.1
CC1(Cc2cc(Cl)ccc2C(F)(F)F)C(=O)Nc2cc(C(F)(F)F)ccc21 (stereo not drawn) | i | i | i | i | i | 298.0
CCOC(=O)SC1=N/C(=C\c2ccc(N(C)C)cc2)C(=O)S1 | i | i | i | i | nt | i
CC[N+]1(CC(O)COC2CC(C)CC(C)(C)C2)CCOCC1 (stereo not drawn) | i | 108 | i | i | i | i
Cc1noc(C)c1S(=O)(=O)Nc1ccc2c(c1)C(=O)N([C@H](C)CO)C[C@H](C)[C@H](CN(C)S(=O)(=O)c1ccc(F)cc1)OCCCC[C@@H](C)O2 | i | i | 80.8 | i | i | i
COc1ccc(S(=O)(=O)N(C)c2ccc(C(=O)NCC3CCCO3)cc2)cc1OC (stereo not drawn) | nt | i | i | i | i | 48
Cc1noc(C)c1S(=O)(=O)Nc1ccc2c(c1)C(=O)N([C@H](C)CO)C[C@@H](C)[C@@H](CN(C)S(=O)(=O)c1ccc(F)cc1)OCCCC[C@H](C)O2 | i | i | 60.3 | i | i | i
Brc1ccc(N/N=C(/N=Nc2nn[nH]n2)c2ccccc2)cc1 | 97 | i | i | 41 | nt | i
